This is a sample that favours compounds with a hit; in the whole collection about 2.1% have one here.
ADAM17 inh – ADAM17 inhibition, QFRET primary screen; P78536; recombinant ADAM17, EDANS/DABCYL FRET peptide cleavage; inhibition, % at 6.95 µM; 370,000 compounds, 0.83% hits; AID 720648;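 active = inhibition above the mean of compounds lying between control limits plus 3 SD, set per campaign, cut at about 8.5% in these data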
PLC-beta3 inh – inhibitors of human phospholipase C beta3. 370,000 compounds, 0.18% hits. Purified PLC-beta3, fluorogenic substrate, fluorescence. AID 720704. inhibition, % at 12.2 µM; in the data active = inhibition above about 11%
ADAM10 inh – inhibits human ADAM10; O14672; recombinant ADAM10, EDANS/DABCYL FRET peptide cleavage, 3 h; inhibition, % at 7 µM; 370,000 compounds, 0.62% hits;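 active = inhibition above a per-campaign cutoff equal to the mean of compounds falling between control-based bounds plus 3 SD, cut at about 20% in these data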
Rce1 inhib – yeast Ras-converting enzyme inhibition; Q03530; yeast membranes, quenched prenylated peptide cleavage fluorescence; calls only; 290,000 compounds, 0.27% hits; AID 2563;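 active = fall in fluorescence gain of 50% or more versus controls, with final raw signal at or below 3038400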
PLCg1 inh – PLC-gamma1 (human) inhibition, primary screen; inhibition, % at 12.2 µM; purified PLC-gamma1, fluorogenic substrate, fluorescence; 370,000 compounds, 0.84% hits
Target sequence (P19174 whole entry, looked up): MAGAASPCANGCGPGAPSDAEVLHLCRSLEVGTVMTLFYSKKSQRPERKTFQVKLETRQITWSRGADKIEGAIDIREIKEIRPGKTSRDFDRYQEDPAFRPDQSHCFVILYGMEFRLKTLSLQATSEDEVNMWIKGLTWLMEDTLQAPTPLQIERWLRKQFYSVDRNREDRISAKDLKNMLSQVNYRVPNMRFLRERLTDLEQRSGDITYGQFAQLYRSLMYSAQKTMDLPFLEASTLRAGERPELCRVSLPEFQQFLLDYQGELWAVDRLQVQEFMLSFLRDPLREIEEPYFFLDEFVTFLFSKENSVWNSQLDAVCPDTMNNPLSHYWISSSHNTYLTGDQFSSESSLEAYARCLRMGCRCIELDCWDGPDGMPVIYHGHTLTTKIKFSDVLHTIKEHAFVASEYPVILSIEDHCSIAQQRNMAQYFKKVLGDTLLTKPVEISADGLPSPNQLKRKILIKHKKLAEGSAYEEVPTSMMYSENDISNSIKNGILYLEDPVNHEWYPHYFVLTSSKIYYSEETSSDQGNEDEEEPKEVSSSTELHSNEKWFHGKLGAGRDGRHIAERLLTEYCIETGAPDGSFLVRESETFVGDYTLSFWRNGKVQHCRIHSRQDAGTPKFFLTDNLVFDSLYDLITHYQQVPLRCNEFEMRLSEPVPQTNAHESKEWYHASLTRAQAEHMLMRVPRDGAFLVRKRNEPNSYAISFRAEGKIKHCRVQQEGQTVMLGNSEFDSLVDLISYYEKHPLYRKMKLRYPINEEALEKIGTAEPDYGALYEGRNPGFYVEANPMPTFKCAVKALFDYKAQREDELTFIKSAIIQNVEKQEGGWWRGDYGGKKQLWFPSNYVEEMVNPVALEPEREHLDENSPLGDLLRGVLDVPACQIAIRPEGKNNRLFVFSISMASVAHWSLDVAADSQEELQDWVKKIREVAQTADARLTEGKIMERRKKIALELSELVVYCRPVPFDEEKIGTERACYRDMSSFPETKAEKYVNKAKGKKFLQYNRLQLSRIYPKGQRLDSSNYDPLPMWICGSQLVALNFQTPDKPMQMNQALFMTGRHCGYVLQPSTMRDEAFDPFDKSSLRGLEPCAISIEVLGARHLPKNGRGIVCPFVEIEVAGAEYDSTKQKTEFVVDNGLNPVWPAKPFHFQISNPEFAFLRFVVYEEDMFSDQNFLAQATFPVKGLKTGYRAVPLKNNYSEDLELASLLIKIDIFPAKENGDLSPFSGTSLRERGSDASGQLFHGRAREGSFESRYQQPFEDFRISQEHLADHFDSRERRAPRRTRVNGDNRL
PLCg1 ctr – PLC-gamma1 inhibition, counter-screen for PLC-beta3 hits | 3,300 compounds, 3.1% hits | inhibition, % at 12.3 µM | purified PLC-gamma1, fluorogenic substrate, fluorescence | shares compounds with PLCg1 inh
PLCbeta3 conf – confirmation of human PLC-beta3 inhibitors | shares compounds with PLCg1 inh | purified PLC-beta3, fluorogenic substrate fluorescence | inhibition, % at 12.3 µM | 3,300 compounds, 1% hits | AID 743261; in the data active = inhibition above about 11%
Each line names hits and unclear results; the compound was inactive in the other large screens (follow-up assays come after a bar, where shown). Cut-off read from the data, not from the text of the source, unless noted: active = inhibition above about 9.5%; inactive = the rest.

COc1ccc(N2C(=O)CC(NCC#N)C2=O)cc1 (stereo unspecified)	none
CCOc1cc(N2CCOCC2)c(OCC)cc1NC(=O)COC(=O)CCOc1cc(C)ccc1C	none
CC(C)C(NC(=O)c1ccccc1)C(=O)OCC(=O)N1CCN(c2ccccc2)CC1 (stereo unspecified)	PLCg1 inh 11 (no result: Rce1 inhib) | PLCg1 ctr inactive | PLCbeta3 conf inactive
O=C(CSc1nnc(-c2ccccc2F)o1)N1CCNC1=O	none (no result: Rce1 inhib)
Cc1cc(C)cc(N(CC(=O)NCc2ccco2)C(=O)CCC(=O)Nc2ccccn2)c1	PLCg1 inh 11 | PLCg1 ctr inactive | PLCbeta3 conf inactive
CCc1ccc(C(=O)NNc2cc(Cl)ccc2Cl)cc1	PLCg1 inh 10.0 | PLCg1 ctr inactive | PLCbeta3 conf inactive
O=c1nc(NCc2ccco2)sc2ncccc12	none
CCOC(=O)C1CCN(C(=O)Nc2cc(Cl)cc(Cl)c2)CC1	none
NC(=O)c1ccc(NC(=O)COC(=O)CCSc2ccccc2)cc1	none
OC(c1ccccc1)(c1nc(-c2ccc3ccccc3c2)cs1)C(F)(F)F (stereo unspecified)	none (no result: Rce1 inhib)
COc1ccc(S(=O)(=O)NN(C)C)cc1N(C)S(=O)(=O)c1ccc(Cl)cc1	none
Cc1nc([N+](=O)[O-])c(Br)n1CC(=O)c1ccc(Cl)cc1	PLCg1 inh 9.7 | PLCg1 ctr inactive | PLCbeta3 conf inactive
COc1ccc(N(CC(=O)Nc2cc(C)ccc2C)S(=O)(=O)c2ccccc2[N+](=O)[O-])c(OC)c1	none
CCOC(=O)N1CCN(C(=O)c2ccc(Cn3c(=S)[nH]c4cc5c(cc4c3=O)OCO5)cc2)CC1	PLCg1 inh 12.1 (no result: Rce1 inhib) | PLCg1 ctr inactive | PLCbeta3 conf inactive
CNC(=O)NC1CCCc2ccccc21 (stereo unspecified)	PLCg1 inh 11 | PLCg1 ctr inactive | PLCbeta3 conf inactive
COc1ccc(CNCCS(=O)(=O)NCc2ccc(OC)cc2)cc1	PLCg1 inh 13.0 (no result: Rce1 inhib) | PLCg1 ctr inactive | PLCbeta3 conf inactive
CC[C@@]1(c2ccccc2)C(=O)N(C(=O)OC)N1C(=O)OC	none
CC(=O)c1c(C)n(CC(=O)NCc2ccc3c(c2)OCO3)c2ccccc12	PLCg1 inh 11 | PLCg1 ctr inactive | PLCbeta3 conf inactive
CN(C)S(=O)(=O)c1cc(NC(=O)[C@H](Cc2ccccc2)N2C(=O)c3ccccc3C2=O)ccc1Cl	PLC-beta3 inh 10.8 | PLCg1 ctr inactive | PLCbeta3 conf inactive
Cc1ccc(C(=O)Oc2cccc(NC(=O)c3ccco3)c2)cc1S(=O)(=O)N1CCC(C)CC1	none
COc1cc2c(c(Br)c1N)-c1cc(Br)c(N)cc1C2=O	none (no result: Rce1 inhib)
CC(C)(C)C(c1nc2ccccc2[nH]1)n1c(-c2ccsc2)nc2ccccc21 (stereo unspecified)	none (no result: Rce1 inhib)
COC(=O)[C@]12C[C@H](CC(=O)NCCC(C)C)C(=O)N(Cc3ccc4c(c3)OCO4)C1=C[C@H](COCc1ccccc1)O[C@@H]2C	none (no result: Rce1 inhib)
CC12CCC(C(=O)Nc3nccs3)(OC1=O)C2(C)C (stereo unspecified)	PLCg1 inh 10 | PLCg1 ctr inactive | PLCbeta3 conf inactive
CN(C)c1nc2c(c(=O)[nH]c(=O)n2C)n1Cc1ccccc1Br	PLCg1 inh 11 | PLCg1 ctr inactive | PLCbeta3 conf inactive
COc1ccc(N2CCN(C3CCCN(C(=O)CN4CCCC4=O)C3)CC2)cc1 (stereo unspecified)	PLCg1 inh 9.8 | PLCg1 ctr inactive | PLCbeta3 conf inactive
CCn1c(CNc2ccc(C)cc2)nnc1SCC(N)=O	PLCg1 inh 9.7 | PLCg1 ctr inactive | PLCbeta3 conf inactive
Cc1c(NC(=O)COc2cccc(Cl)c2Cl)c(=O)n(-c2ccccc2)n1C	none
NC(=O)NC(=O)CSc1cccc(C(F)(F)F)c1	PLCg1 inh 9.5 | PLCg1 ctr inactive | PLCbeta3 conf inactive
CCN(C(=O)c1ccc2c(SCC(=O)O)c3c(nc2c1)CCC3)c1cc(Cl)ccc1OC	none
CC(NC(=O)C(c1ccccc1)c1ccccc1)c1ccccc1 (stereo unspecified)	PLCg1 inh 16.4 | PLCg1 ctr inactive | PLCbeta3 conf inactive
O=C(CSc1nnc(SCc2cccc3ccccc23)s1)Nc1ccc(C(=O)O)cc1	none
O=C(Nc1ccnn1C1CCN(CCCC2CCCC2)CC1)c1ccccc1Cl	PLCg1 inh 11 | PLCg1 ctr inactive | PLCbeta3 conf inactive
O=C1NC(=S)SC1=C1CCCC1	PLCg1 inh 26 | PLCg1 ctr 16 | PLCbeta3 conf inactive
Cc1ccc(/C=C2/SC(=S)N(CCCC(=O)Nc3ccc(O)cc3)C2=O)cc1	none
CCC(C)(C)NC(=O)C(c1ccc(OC)cc1)N(C(=O)CCC(=O)Nc1cc(C)on1)C1CC1 (stereo unspecified)	PLCg1 inh 11 | PLCg1 ctr inactive | PLCbeta3 conf inactive
O=[N+]([O-])c1c(Nc2ccccc2O)cc(N2CCOCC2)c2nonc12	none
O=C(N/N=C/c1ccc(N2CCOCC2)c([N+](=O)[O-])c1)c1ccc(F)cc1	none
COc1ccc([C@H]2CC(=O)C=C(c3ccc4ncccc4c3)C2)cc1	none (no result: Rce1 inhib)
COc1cccc(CC(=O)OCC(=O)NCCc2ccc(F)cc2)c1	none (no result: Rce1 inhib)
CCn1cc(C(=O)O)c(=O)c2cnc(N3CCN(C(=S)NC(=O)c4ccc(Cl)cc4Cl)CC3)nc21	PLCg1 inh 10.0 | PLCg1 ctr inactive | PLCbeta3 conf inactive
CCOc1ncccc1C(=O)OCC(=O)c1c(N)n(C)c(=O)n(C)c1=O	PLC-beta3 inh 10.6 | PLCg1 ctr inactive | PLCbeta3 conf inactive
CC(C)(CO)NCC(=O)Nc1cc(C(F)(F)F)cc(NC(=O)CNC(C)(C)CO)c1Cl	none
CC(=O)N1CCCc2cc(S(=O)(=O)N(C)Cc3ccccc3)ccc21	PLCg1 inh 9.8 | PLCg1 ctr inactive | PLCbeta3 conf inactive
NC(N)=NC(N)=Nc1ccc(SC(F)(F)F)cc1	PLCg1 inh 10.9 | PLCg1 ctr inactive | PLCbeta3 conf inactive
Cc1cc(C)c(C#N)c(OCC2CCCO2)n1 (stereo unspecified)	PLC-beta3 inh 11 (no result: Rce1 inhib) | PLCg1 ctr inactive | PLCbeta3 conf inactive
CCN(C(=O)CSc1nnc(NCc2ccccc2)s1)C1CCS(=O)(=O)C1 (stereo unspecified)	PLCg1 inh 12 | PLCg1 ctr inactive | PLCbeta3 conf inactive
Cc1nnc(SCC(=O)NC2CCCc3ccccc32)n1-c1ccccc1 (stereo unspecified)	PLCg1 inh 11 | PLCg1 ctr inactive | PLCbeta3 conf inactive
C/C(=N/NC(=O)c1cccs1)c1ccc(NC(=O)COc2ccc(Cl)cc2Cl)cc1	PLC-beta3 inh 11.5 (no result: Rce1 inhib) | PLCg1 ctr inactive | PLCbeta3 conf inactive
COc1cc(/C=C(\C#N)C(=O)c2ccc(O)c(O)c2)cc(I)c1O	PLCg1 inh 10 (no result: Rce1 inhib) | PLCg1 ctr inactive | PLCbeta3 conf inactive
Cc1ccc(/C=C/C(=O)O)cc1S(=O)(=O)Nc1ccc(C(=O)O)cc1	none
CC1Cc2ccccc2N1C(=O)Cn1cc([N+](=O)[O-])cn1 (stereo unspecified)	PLC-beta3 inh 12.6 | PLCg1 ctr inactive | PLCbeta3 conf inactive
CCOc1cc(CN2CCN(c3cccc(C(F)(F)F)c3)CC2)ccc1O	PLCg1 inh 9.7 | PLCg1 ctr inactive | PLCbeta3 conf inactive
